{
  "source": "PubChem BioAssay (NCI)",
  "note": "Compounds without any hit were thinned out: in the full panel of roughly 83,000, 20% have a hit.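 Activity criterion: percent growth below 10, measured after cells in 96-well plates were exposed to a single compound concentration for 48 hours.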 A number with no mark means an inactive call. Active and inactive are the calls of the source.",
  "data": [
    {"system": "HT29 colon", "experiment": "NCI-60 one-dose screen, 48 h (100 = growth as untreated, 0 = no growth, -100 = all killed)", "conditions": "10 µM unless noted", "values": [
      {"smiles": "Cn1cc(-c2cc3nc(-c4cn(C)c5ncccc45)cc(N)n3n2)c2cc(Cl)ccc21", "growth": "-55.6% (active)"},
      {"smiles": "CC12CC[C@@H]3[C@]4(C)COC(c5c(F)cccc5F)O[C@@H]4CC[C@@]3(C)[C@@H]1CC(C1=CCOC1=O)O2", "note": "(stereo partly drawn)", "growth": "76.5%"},
      {"smiles": "Cc1nc(Nc2ncc(C(=O)Nc3c(C)cccc3Cl)s2)cc(N2CCN(CCCNC(=O)COc3ccc(C4CCC(=O)NC4=O)cc3)CC2)n1", "note": "(stereo not drawn)", "growth": "-13.6% (active)"},
      {"smiles": "Cn1cc(NC(=O)c2cc(NC(=O)c3ccc(/C=C/c4ccccc4)cc3)cn2C)cc1C(=O)NCCCN1CCOCC1", "growth": "-88.5% (active)"},
      {"smiles": "Cc1ccccc1[C@H]1C(C(=O)c2ccc(Cl)cc2)C2(N[C@@H]1c1ccccc1)C(=O)Nc1ccc(Br)cc12", "note": "(stereo partly drawn)", "growth": "-58.6% (active)"},
      {"smiles": "Brc1ccc(N/N=C/c2c[nH]c3ccc(Br)cc23)nc1", "growth": "-80.1% (active)"},
      {"smiles": "C=C1CCC2C3(C)COC(c4ccccc4)OC3CCC2(C)C1CC(Sc1ccccc1)C1=CCOC1=O", "note": "(stereo not drawn)", "growth": "13.8%"},
      {"smiles": "Clc1cccc(N/N=C/c2c[nH]c3ccc(Br)cc23)n1", "growth": "23.6%"},
      {"smiles": "COc1c(F)ccc(C(=O)Nc2ccc3nc(NC(=O)C4CCCN(S(=O)(=O)c5cccc(C(F)(F)F)c5)C4)sc3c2)c1F", "note": "(stereo not drawn)", "growth": "83.2%"},
      {"smiles": "O=c1oc2ccc(Br)cc2cc1C1=CSc2nc3sc4c(c3c(=O)n2N=C1)CCCC4", "growth": "108%"},
      {"smiles": "CC(=O)/C=C/c1cccc2c1C(=O)NC(C)(c1cc3cc(Br)ccc3oc1=O)N2", "note": "(stereo not drawn)", "growth": "27.6%"},
      {"smiles": "O=c1[nH]c(=O)c2c(-c3cc4ccccc4oc3=O)ccnc2[nH]1", "growth": "102%"},
      {"smiles": "O=C(/C=C/Nc1ccc2oc(=O)ccc2c1)c1cc2cc(Br)ccc2oc1=O", "growth": "103%"},
      {"smiles": "CC1(c2cc3cc(Cl)ccc3oc2=O)NC(=O)c2c(/C=C/C(=O)OC3CC4CCC3(C)C4(C)C)cccc2N1", "note": "(stereo not drawn)", "growth": "60.9%"},
      {"smiles": "COc1ccc(-c2ccnc(SCc3cc4ccccc4[nH]c3=O)n2)cc1OC", "growth": "-80.8% (active)"},
      {"smiles": "CC12CC[C@@H]3[C@]4(C)COC(c5cn[nH]c5-c5cccc(Br)c5)O[C@@H]4CC[C@@]3(C)[C@@H]1CC(C1=CCOC1=O)O2", "note": "(stereo partly drawn)", "growth": "23.2%"},
      {"smiles": "O=C(c1ccc(OCCN2CCOCC2)cc1)C1[C@H](c2ccc(Cl)cc2)[C@@H](c2ccccc2)NC12C(=O)Nc1ccc(Br)cc12", "note": "(stereo partly drawn)", "growth": "-76.6% (active)"},
      {"smiles": "COc1ccc2c(c1)c(/C=N/Nc1ccc3ccccc3n1)cn2C", "growth": "-66.7% (active)"},
      {"smiles": "CN(C)CCOc1ccc(C(=O)C2[C@H](c3ccc(Cl)cc3)[C@@H](c3ccccc3)NC23C(=O)Nc2ccc(Br)cc23)cc1", "note": "(stereo partly drawn)", "growth": "-85.7% (active)"},
      {"smiles": "O=c1[nH]c2ccc(Cl)cc2cc1CSc1nccc(-c2ccc(Cl)cc2)n1", "growth": "67.7%"},
      {"smiles": "COc1cccc(/C=C/c2nc3ccccc3c(=O)n2CC(=O)Nc2ccc(Cl)cc2)c1", "growth": "64.4%"},
      {"smiles": "CCCSc1nc(Nc2ccc(S(N)(=O)=O)cc2)c(C#N)c(-c2cc(OC)c(OC)c(OC)c2)n1", "growth": "16.6%"},
      {"smiles": "CC(/C=C1\\SC(=S)N(CCCC(=O)NC(CC(C)C)C(=O)O)C1=O)=C\\c1ccccc1", "note": "(stereo not drawn)", "growth": "119%"},
      {"smiles": "COc1ccc(/C=C/c2nc3ccccc3c(=O)n2CC(=O)Nc2ccc(Cl)cc2)cc1", "growth": "38.7%"},
      {"smiles": "Cn1cc(-c2cc3nc(-c4cn(C)c5ncc(Br)cc45)cc(N)n3n2)c2cc(Cl)ccc21", "growth": "-89.2% (active)"},
      {"smiles": "Cn1cc(-c2cc(N)n3nc(-c4cn(C)c5ncccc45)cc3n2)c2cccnc21", "growth": "-66.7% (active)"},
      {"smiles": "Cc1ccc([C@H]2C(C(=O)c3ccc(Cl)cc3)C3(N[C@@H]2c2ccccc2)C(=O)Nc2ccc(Cl)cc23)cc1", "note": "(stereo partly drawn)", "growth": "3.1% (active)"},
      {"smiles": "O=C(Cn1c(/C=C/c2ccccc2)nc2ccccc2c1=O)Nc1ccc(Cl)cc1", "growth": "75.5%"},
      {"smiles": "CC12CC[C@@H]3[C@]4(C)COC(c5cn[nH]c5-c5cccc(Cl)c5)O[C@@H]4CC[C@@]3(C)[C@@H]1CC(C1=CCOC1=O)O2", "note": "(stereo partly drawn)", "growth": "28%"},
      {"smiles": "CCCCSc1nc(Nc2ccc(S(N)(=O)=O)cc2)c(C#N)c(-c2cc(OC)c(OC)c(OC)c2)n1", "growth": "42%"},
      {"smiles": "CCOC(=O)/C=C/c1cccc2c1C(=O)NC(C)(c1cc3cc(Cl)ccc3oc1=O)N2", "note": "(stereo not drawn)", "growth": "32.5%"},
      {"smiles": "O=C(c1ccc(OCCN2CCOCC2)cc1)C1[C@H](c2ccc(Cl)cc2)[C@@H](c2ccccc2)NC12C(=O)Nc1ccc(Cl)cc12", "note": "(stereo partly drawn)", "growth": "-75.4% (active)"},
      {"smiles": "CC(C)c1sc(NC(=O)c2cc(NC(=O)c3cc(NC(=O)c4nccn4C)cn3C)cn2C)nc1C(=O)NCCCN(C)C", "growth": "90.7%"},
      {"smiles": "COc1c(F)ccc(C(=O)Nc2ccc3nc(NC(=O)C4CCCN(S(=O)(=O)c5ccc(Cl)cc5)C4)sc3c2)c1F", "note": "(stereo not drawn)", "growth": "72.1%"},
      {"smiles": "O=C(N1c2ccccc2Sc2ccccc21)n1ccc2cccnc21", "growth": "60.7%"},
      {"smiles": "Cn1cc(-c2cc(N)n3nc(-c4cn(C)c5ncc(Br)cc45)cc3n2)c2cc(Br)cnc21", "growth": "-85% (active)"},
      {"smiles": "CC1=C(C#N)C2=NNCC(c3ccccc3)=NN2C(c2ccccc2)=C1", "growth": "114%"},
      {"smiles": "C=C1CC[C@@H]2[C@]3(C)COC(c4cn[nH]c4-c4ccc(F)cc4)O[C@@H]3CC[C@@]2(C)[C@@H]1C/C=C1/C(=O)OCC1O", "note": "(stereo partly drawn)", "growth": "-2.38% (active)"}
    ]}
  ]
}
